# Compound activity as filed in PubChem BioAssay.
# IDE exosite inh: displaces the probe from the exo-site of human IDE; purified IDE, FL-6b probe fluorescence polarization; active compounds read low; z-score at 20 µM; 17,000 tested, 6.3% active;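 active = z-score of -3 or lower, meaning strong loss of probe binding signal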;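 also: His-tagged human IDE residues 42-1019 made in E. coli with 30 nM FL-6b probe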
# Target sequence (P14735 42-1019 limits assumed): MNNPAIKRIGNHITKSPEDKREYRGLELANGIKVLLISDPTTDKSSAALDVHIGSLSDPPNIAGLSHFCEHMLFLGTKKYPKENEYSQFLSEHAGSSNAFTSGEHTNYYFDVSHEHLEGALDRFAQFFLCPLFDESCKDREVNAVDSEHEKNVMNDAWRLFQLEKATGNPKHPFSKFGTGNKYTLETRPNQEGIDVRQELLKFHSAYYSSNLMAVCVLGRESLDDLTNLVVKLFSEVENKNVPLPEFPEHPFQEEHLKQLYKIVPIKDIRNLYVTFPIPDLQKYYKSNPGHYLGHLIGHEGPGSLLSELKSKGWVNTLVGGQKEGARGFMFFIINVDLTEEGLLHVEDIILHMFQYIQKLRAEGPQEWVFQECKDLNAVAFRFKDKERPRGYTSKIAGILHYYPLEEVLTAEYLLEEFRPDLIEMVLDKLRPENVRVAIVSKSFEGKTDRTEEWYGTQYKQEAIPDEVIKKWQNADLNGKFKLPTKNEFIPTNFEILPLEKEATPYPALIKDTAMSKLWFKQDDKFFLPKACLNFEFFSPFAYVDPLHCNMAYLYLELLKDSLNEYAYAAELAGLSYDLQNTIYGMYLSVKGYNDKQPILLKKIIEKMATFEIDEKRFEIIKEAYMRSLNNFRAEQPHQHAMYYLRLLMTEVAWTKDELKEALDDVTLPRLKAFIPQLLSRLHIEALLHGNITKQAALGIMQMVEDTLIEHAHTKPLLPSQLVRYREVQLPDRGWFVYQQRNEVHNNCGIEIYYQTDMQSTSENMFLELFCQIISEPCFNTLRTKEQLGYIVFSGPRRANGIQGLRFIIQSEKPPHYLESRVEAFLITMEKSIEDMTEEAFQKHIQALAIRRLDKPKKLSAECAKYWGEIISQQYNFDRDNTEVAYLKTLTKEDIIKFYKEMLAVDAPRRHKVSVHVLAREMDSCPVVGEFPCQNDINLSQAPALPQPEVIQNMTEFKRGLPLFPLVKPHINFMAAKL
# An asterisk follows results filed as active; ! = not confirmed by another sample. This excerpt belongs to a sample that is enriched for hits.
SMILES,IDE exosite inh
CC(=O)N1CCCCN2[C@H](C1)[C@H](c1ccc(C#Cc3ccccc3F)cc1)[C@@H]2CO,-4.7*
O=C(NC[C@H]1N[C@H](CO)[C@@H]1c1ccccc1)C1CCC1,0.4
COc1ccccc1NC(=O)Nc1ccc2c(c1)C(=O)N(C)[C@H]1CC[C@H](CC(=O)Nc3ccc4c(c3)COC4)O[C@@H]1CO2,-0.18
O=C(NC[C@H]1[C@H](c2ccccc2)[C@H](CO)N1CC1CCCC1)C1CC1,3.3
N#C[C@@H]1[C@H](c2ccc(C3=CCCC3)cc2)[C@@H](CO)N1C(=O)NC1CCCCC1,0.65
COc1ccc(C#Cc2ccc3c(c2)[C@H]2[C@H](CCN2C(=O)Nc2ccc(C(F)(F)F)cc2)[C@@H](CO)N3C)cc1,2.4
CCCNC(=O)N1[C@@H]2Cn3c(cccc3=O)[C@H]1[C@@H](C(=O)N1CCC(Cc3ccccc3)CC1)[C@@H]2CO,0.64
O=C(Nc1ccccc1F)N1CC(=O)N2[C@H](CO)[C@@H](c3ccc(-c4ccccc4)cc3)[C@@H]2C1,-6*
CCCNC(=O)N1[C@H](C#N)[C@H](c2ccccc2-c2cccc(C)c2)[C@@H]1CO,0.52
COc1cccc(NC(=O)N2CC(=O)N3[C@H](CO)[C@@H](c4ccc(C5=CCCC5)cc4)[C@H]3C2)c1,2.9
COc1ccccc1NC(=O)N1CCCCN2[C@H](C1)[C@H](c1ccc(-c3ccc(C)cc3)cc1)[C@@H]2CO,1.2
CCS(=O)(=O)N1CCCCN2[C@H](CO)[C@@H](c3ccc(-c4ccc(C(=O)N(C)C)cc4)cc3)[C@@H]2C1,-0.38
O=C(C1CCOCC1)N1CC(=O)N2[C@@H](CO)[C@H](c3ccc(C#Cc4cccc(F)c4)cc3)[C@@H]2C1,-6.6*
CN1C(=O)c2cc(NC(=O)Nc3ccccc3Cl)ccc2OC[C@H]2O[C@H](CC(=O)NCCCN3CCOCC3)CC[C@@H]21,-14*
COc1cccc(-c2ccc([C@@H]3[C@@H](C#N)N(C(=O)Cc4ccncc4)[C@@H]3CO)cc2)c1,-10*
CC(=O)NC[C@H]1[C@H](c2ccccc2)[C@@H](CO)N1C(=O)Cc1ccncc1,1.6
COCC(=O)N1CC(=O)N2[C@H](CO)[C@@H](c3ccc(-c4cccnc4)cc3)[C@@H]2C1,2
N#C[C@H]1[C@H](c2ccc(C#Cc3ccccc3F)cc2)[C@H](CO)N1C(=O)c1cccnc1,-2.4
CCC(=O)N(CC)C[C@@H]1[C@@H](c2ccc(-c3ccccc3)cc2)[C@@H](CO)N1C(C)=O,-1.6
CC(=O)NC[C@@H]1[C@@H](c2ccccc2)[C@@H](CO)N1C(=O)Cc1ccncc1,0.19
O=S(=O)(Cc1ccccc1)N1CCCCN2[C@H](CO)[C@H](c3ccc(C#Cc4ccccc4)cc3)[C@H]2C1,4
CS(=O)(=O)N1[C@H](C#N)[C@@H](c2ccccc2)[C@@H]1CO,5.4
COCC(=O)N1[C@H](CO)[C@@H](c2ccc(-c3ccccc3OC)cc2)C12CN(C(C)=O)C2,-0.3
O=C1CN(Cc2ccccc2)C[C@@H]2[C@H](c3ccc(-c4ccccc4)cc3)[C@H](CO)N12,-1
CC(C)[C@@H]1C/C=C\C[C@@H](c2ccc(F)cc2)NC(=O)[C@H](C)CC(=O)N1,1
SMILES,IDE exosite inh
CCCC#Cc1ccc([C@@H]2[C@@H](CO)N3CCCCN(S(=O)(=O)CC)C[C@H]23)cc1,3
COc1cccc(-c2ccccc2[C@H]2[C@@H](C#N)N(C(=O)Cc3ccccc3)[C@@H]2CO)c1,-1.6
CO[C@H]1CN(C)C(=O)c2ccc(NC(=O)NC(C)C)cc2OC[C@@H](C)N(Cc2ccc(-c3ccccn3)cc2)C[C@H]1C,-0.45
COc1ccccc1-c1ccc(C2[C@@H]3CN(S(=O)(=O)c4ccc(F)cc4)C[C@H]2N3)cc1 (stereo not given in full),-3.1*!
CN1C(=O)c2cc(NC(=O)c3cccc(C(F)(F)F)c3)ccc2OC[C@@H]2O[C@H](CC(=O)NCCN3CCCC3)CC[C@@H]21,-1.3
O=C(c1ccc(F)cc1)N1CC(=O)N2[C@H](CO)[C@@H](c3ccc(C#CC4CC4)cc3)[C@H]2C1,-1.2
CS(=O)(=O)N1CCCCN2[C@H](CO)[C@@H](c3ccc(C#Cc4ccccn4)cc3)[C@@H]2C1,-1.6
COc1ccc(S(=O)(=O)N2CCCCN3[C@H](CO)[C@H](c4ccc(-c5cccnc5)cc4)[C@H]3C2)cc1,2.4
CCS(=O)(=O)Nc1ccc2c(c1)C(=O)N(C)[C@H]1CC[C@@H](CC(=O)N[C@@H]3CCN(Cc4ccccc4)C3)O[C@@H]1CO2,0.77
C/C=C/c1ccc(C2[C@H]3CNC[C@@H]2N3C(=O)Nc2ccc(C(F)(F)F)cc2)cc1 (stereo not given in full),1.1
COCC(=O)N1CCCCN2[C@H](CO)[C@@H](c3ccc(C#Cc4ccc(OC)cc4)cc3)[C@@H]2C1,-1.4
CC(=O)N1CC(=O)N2[C@H](CO)[C@@H](c3ccc(-c4ccc(C)cc4)cc3)[C@@H]2C1,-2.4
O=C(Nc1cccc(F)c1)N1C[C@@H]2N[C@H](C1)C2c1ccc(-c2ccccc2F)cc1 (stereo not given in full),-0.69
COc1ccc2c3c(n(C)c2c1)[C@H](CO)N(Cc1ccccc1OC)CC31CN(C)C1,-1.3
O=C(C1CCC1)N1CC(=O)N2[C@H](CO)[C@H](c3ccc(-c4ccccc4F)cc3)[C@H]2C1,-11*
C[C@@H]1CN([C@@H](C)CO)C(=O)CCCn2nncc2CO[C@H]1CN(C)Cc1ccc(C(=O)Nc2ccccc2N)cc1,-0.56
CCS(=O)(=O)N1Cc2cc(C(=O)N(C)C)nc(-c3cccc(-c4ccc(C#N)cc4)c3)c2[C@@H]1CCO,1.4
O=C(Nc1cccc(F)c1)N1CC(=O)N2[C@@H](CO)[C@H](c3ccc(-c4ccccc4)cc3)[C@@H]2C1,1.3
Cc1ccccc1-c1ccc([C@H]2[C@H]3CN(S(C)(=O)=O)CCCCN3[C@H]2CO)cc1,-0.86
Cn1cnc(S(=O)(=O)N2CCCCN3[C@@H](CO)[C@@H](c4ccc(-c5ccc(F)cc5)cc4)[C@@H]3C2)c1,-2.1
COc1ccccc1NC(=O)N1CC(=O)N2[C@H](CO)[C@@H](c3ccc(-c4ccc(F)cc4)cc3)[C@H]2C1,1.1
CC(C)NC(=O)N1CCCCN2[C@H](CO)[C@@H](c3ccc(C#Cc4ccccc4)cc3)[C@H]2C1,-9.2*
O=C(c1ccncc1)N1CC(=O)N2[C@@H](CO)[C@H](c3ccc(-c4ccccc4F)cc3)[C@@H]2C1,-4.8*
COc1ccccc1NC(=O)N1C[C@@H](O)COC[C@@H]2O[C@H](CC(=O)NCCc3ccncc3)CC[C@H]21,0.86
CC(=O)N1CCCCN2[C@@H](CO)[C@@H](c3ccc(-c4ccccc4)cc3)[C@@H]2C1,-1.8
SMILES,IDE exosite inh
C/C=C/c1ccc([C@@H]2[C@@H](CO)N3C(=O)CN(C(=O)NC4CCCC4)C[C@@H]23)cc1,-3.2*
C[C@H](NC(=O)C[C@@H]1C=C[C@H](NC(=O)c2cccnc2)[C@@H](CO)O1)c1ccccc1,1.2
O=C(Nc1ccccc1F)N1CCCCN2[C@H](CO)[C@H](c3ccc(-c4cccnc4)cc3)[C@H]2C1,-0.4
Cc1ccc(-c2ccc([C@@H]3[C@H]4CN(C(=O)CN5CCOCC5)CC(=O)N4[C@H]3CO)cc2)cc1,-2.1
COc1cccc(-c2ccc([C@H]3[C@H](CO)N4CCCCN(C(=O)c5ccc(F)cc5)C[C@@H]34)cc2)c1,-2
Cc1cccc(-c2ccc([C@@H]3[C@@H](CO)N4CCCCN(S(=O)(=O)c5cn(C)cn5)C[C@H]34)cc2)c1,-0.7
CN(C)CC(=O)N[C@H]1C=C[C@@H](CC(=O)NCc2ccc(Cl)cc2)O[C@H]1CO,3.2
O=C(C1CCOCC1)N1CC(=O)N2[C@H](CO)[C@H](c3ccc(-c4ccccc4F)cc3)[C@@H]2C1,-1.7
